Here are results for four compounds from PubChem BioAssay.

Assay [1] can be described thus: compounds binding Alexa647 anti-His antibody – biochemical, small-molecule microarray, 635 nm fluorescence, artefact control for SMM control protein annotation, primary screen (AID 1128).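 Also: score merges feature fluorescence with signal-to-noise for each printed compound spot.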 The note with it: higher = more signal.
For assay [2], the system named is Human papillomavirus type 1a E7 protein (residues 1-88). Put plainly: HPV1a E7 small-molecule binders, primary screen, biochemical, small-molecule microarray, residues 1-88, 635 nm (AID 1129). The following applies: small-molecule microarray binding, fluorescence 635 nm; higher = more signal.
Assay [3] deals with Focal adhesion kinase 1 (Homo sapiens) (UniProt Q05397). Put plainly: PTK2 protein binding on printed compound slides – biochemical, small-molecule microarray, 635/667 nm fluorescence, BSA, DTT, primary screen (AID 1130).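 Also: composite of spot emission at 667 nm and signal to noise over triplicate slides.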 The following applies: 635 nm fluorescence, higher = more signal.
Focal adhesion kinase 1 (Homo sapiens), sequence (Q05397 whole entry, looked up): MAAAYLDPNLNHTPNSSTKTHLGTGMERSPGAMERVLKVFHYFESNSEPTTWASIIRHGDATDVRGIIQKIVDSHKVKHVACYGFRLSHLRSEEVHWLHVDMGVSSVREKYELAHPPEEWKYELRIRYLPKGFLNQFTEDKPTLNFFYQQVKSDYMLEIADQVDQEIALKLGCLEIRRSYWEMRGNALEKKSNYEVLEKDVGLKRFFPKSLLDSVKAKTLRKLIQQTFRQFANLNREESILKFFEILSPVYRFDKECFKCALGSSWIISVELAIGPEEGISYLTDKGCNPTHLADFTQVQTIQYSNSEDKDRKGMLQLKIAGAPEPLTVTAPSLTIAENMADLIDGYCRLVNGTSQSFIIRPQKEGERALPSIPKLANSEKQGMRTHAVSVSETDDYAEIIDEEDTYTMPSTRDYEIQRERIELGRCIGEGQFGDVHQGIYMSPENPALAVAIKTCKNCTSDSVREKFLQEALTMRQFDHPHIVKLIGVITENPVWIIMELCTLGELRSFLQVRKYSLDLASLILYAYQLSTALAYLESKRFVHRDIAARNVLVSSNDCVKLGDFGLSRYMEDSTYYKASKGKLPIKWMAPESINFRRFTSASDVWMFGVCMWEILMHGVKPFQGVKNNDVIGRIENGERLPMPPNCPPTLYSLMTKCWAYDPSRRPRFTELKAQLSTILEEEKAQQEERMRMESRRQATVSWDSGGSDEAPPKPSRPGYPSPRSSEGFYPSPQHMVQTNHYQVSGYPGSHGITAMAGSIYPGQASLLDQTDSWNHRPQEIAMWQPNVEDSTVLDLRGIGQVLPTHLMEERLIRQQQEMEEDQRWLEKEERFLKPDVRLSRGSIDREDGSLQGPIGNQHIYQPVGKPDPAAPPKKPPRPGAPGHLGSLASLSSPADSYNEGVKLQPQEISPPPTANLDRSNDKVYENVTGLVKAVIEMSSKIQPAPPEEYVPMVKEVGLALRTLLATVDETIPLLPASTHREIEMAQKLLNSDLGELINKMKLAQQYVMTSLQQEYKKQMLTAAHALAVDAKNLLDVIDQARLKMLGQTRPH
Assay [4] concerns Fibrinogen (Alexa647-labelled). Put plainly: Alexa647-fibrinogen binding to printed small molecules – biochemical, small-molecule microarray, 635/667 nm fluorescence, artefact control for SMM control-protein annotation, profiling panel (AID 1131).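 Also: z-score merges 667 nm fluorescence with per-spot signal-to-noise over triplicate slides.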 The note with it: fibrinogen-A647 binding fluorescence, higher = more signal.
In assay [5] the target is Follistatin (Homo sapiens) (UniProt P19883). Put plainly: FST protein binding to printed compounds – biochemical, small-molecule microarray, 635/667 nm fluorescence, primary screen (AID 1132). The following applies: 635 nm fluorescence, higher = more signal.
Follistatin (Homo sapiens), sequence (P19883 whole entry, looked up): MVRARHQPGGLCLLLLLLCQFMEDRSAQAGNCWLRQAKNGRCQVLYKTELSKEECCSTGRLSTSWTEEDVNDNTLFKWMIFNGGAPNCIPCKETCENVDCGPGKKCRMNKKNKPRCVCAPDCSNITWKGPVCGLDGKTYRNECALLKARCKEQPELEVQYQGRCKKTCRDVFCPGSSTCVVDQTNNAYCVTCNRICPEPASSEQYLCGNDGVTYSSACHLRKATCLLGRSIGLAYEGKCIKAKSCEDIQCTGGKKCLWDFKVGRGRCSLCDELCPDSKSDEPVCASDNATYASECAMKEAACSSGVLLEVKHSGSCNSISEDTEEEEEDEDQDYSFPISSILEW
The target of assay [6] is Fibroblast growth factor 2 (Homo sapiens) (UniProt P09038). Put plainly: basic fibroblast growth factor binding to printed compounds – biochemical, small-molecule microarray, 635/667 nm fluorescence, primary screen (AID 1133). The note with it: FGF2, fluorescence 635/667, higher = more signal.
Fibroblast growth factor 2 (Homo sapiens), sequence (P09038 whole entry, looked up): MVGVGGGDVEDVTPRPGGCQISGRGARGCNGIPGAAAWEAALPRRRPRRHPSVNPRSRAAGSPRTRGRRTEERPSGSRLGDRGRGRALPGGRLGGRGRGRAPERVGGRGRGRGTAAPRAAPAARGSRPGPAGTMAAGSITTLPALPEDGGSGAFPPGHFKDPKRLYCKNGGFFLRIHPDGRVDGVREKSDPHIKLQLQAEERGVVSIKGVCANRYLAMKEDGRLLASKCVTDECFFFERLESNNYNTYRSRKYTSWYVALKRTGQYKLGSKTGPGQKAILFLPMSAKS
A short description of assay [7]: JC-1 mitochondrial potential readout, lung cancer cells – cell-based, A549, JC-1 fluorescence, basal, 24 h, 100 nL, profiling panel (AID 1138).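 Also: A549 lung adenocarcinoma cells under basal conditions with no added stimulus; test concentration not given here.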 The note with it: higher = more signal.
The test system of a further assay is Lefty1. Put plainly: Lefty1 protein binding to printed compounds – biochemical, small-molecule microarray, 635/667 nm fluorescence, primary screen (AID 1139). The note with it: fluorescence 635/667, higher = more signal.
The test system of assay [8] is wheat germ agglutinin (Triticum aestivum), Alexa647-labelled. Put plainly: Alexa647-WGA lectin binding to printed small molecules – biochemical, small-molecule microarray, 635/667 nm fluorescence, artefact control for SMM control-protein annotation, profiling panel (AID 1140).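 Also: score merges 667 nm feature emission with signal to noise over triplicate slides.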 The following applies: WGA-A647 binding, 635 nm fluorescence, higher = more signal.
For assay [9], the target named is Luciferin 4-monooxygenase (Photinus pyralis) (UniProt P08659). Put plainly: inhibition of purified Photinus pyralis luciferase – biochemical, luminescence, purified enzyme, 2006 set, primary screen (AID 1141).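 Also: cell-free assay with purified firefly luciferase at 100 ng per well in PBS; test concentration not given here.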 The note with it: purified firefly luciferase, SteadyGlo luminescence, 30 min; higher = more signal, called active from +8 up or from −8 down.
Luciferin 4-monooxygenase (Photinus pyralis), sequence (P08659 whole entry, looked up): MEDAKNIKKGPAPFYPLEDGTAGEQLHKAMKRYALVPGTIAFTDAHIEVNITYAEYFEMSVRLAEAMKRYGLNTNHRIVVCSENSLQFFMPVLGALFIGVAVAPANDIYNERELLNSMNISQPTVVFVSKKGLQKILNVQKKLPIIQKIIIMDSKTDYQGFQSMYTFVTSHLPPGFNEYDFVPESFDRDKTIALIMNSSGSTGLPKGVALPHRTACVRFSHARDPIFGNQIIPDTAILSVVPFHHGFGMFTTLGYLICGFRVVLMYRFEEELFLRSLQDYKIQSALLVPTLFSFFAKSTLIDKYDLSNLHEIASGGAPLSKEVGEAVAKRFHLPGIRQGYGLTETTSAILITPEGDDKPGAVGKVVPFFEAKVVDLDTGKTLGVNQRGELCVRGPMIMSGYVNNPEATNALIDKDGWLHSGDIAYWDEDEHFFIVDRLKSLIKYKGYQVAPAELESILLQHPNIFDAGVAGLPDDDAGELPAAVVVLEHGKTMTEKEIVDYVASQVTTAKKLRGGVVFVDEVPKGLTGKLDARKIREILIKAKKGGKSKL
For assay [10], the system named is Wnt5a (protein binding on small-molecule microarray). Put plainly: small molecules binding Wnt5a protein – biophysical, small-molecule microarray, 635/667 nm fluorescence, primary screen (AID 1142).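 Also: fluorescence read at 667 nm with signal to noise per printed feature.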 The note with it: 635 nm fluorescence, higher = more signal.
Assay [11] in a line: ATP-based viability of Huh7 replicon cells – cell-based, CellTiter-Glo luminescence, basal, 48 h, cytotoxicity control for HCV replication inhibitor project, primary screen (AID 1143).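 Also: Huh7 hepatoma cells carrying a hepatitis C replication reporter with no stimulus; test concentration not given here.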 The following applies: higher = more signal, called active from +8 up or from −8 down.
Assay [12] can be described thus: Pseudomonas biofilm growth suppression – PAO1 strain, BacTiter-Glo luminescence, LB-PBS, primary screen (AID 1144). The note with it: P. aeruginosa PAO1 biofilm, 12 h, higher = more signal.
A short description of assay [13]: basal CRE-LacZ reporter activity in PC12 – cell-based, unstimulated, primary screen (AID 1145). The following applies: no forskolin, luminescence, 4.5 h, higher = more signal, called active from +8 up or from −8 down.
The nature of assay [14]: forskolin-driven CRE-LacZ activity in PC12 – cell-based, CRE-LacZ reporter, forskolin-stimulated, primary screen (AID 1146).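 Also: PC12 cells with 6xCRE LacZ reporter stimulated by forskolin 10 µM; beta-galactosidase reporter signal reflecting CREB driven transcription.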 The note with it: luminescence, 4.5 h, higher = more signal, called active from +8 up or from −8 down.
In assay [15] the target is Streptavidin (Streptomyces avidinii) (UniProt P22629). Put plainly: compounds binding control protein streptavidin – biophysical, small-molecule microarray, 635/667 nm fluorescence, artefact control for SMM compound annotation, primary screen (AID 1147).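 Also: signal reflects streptavidin binding to arrayed compounds as a control protein.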 The following applies: higher = more signal.
Streptavidin (Streptomyces avidinii), sequence (P22629 whole entry, looked up): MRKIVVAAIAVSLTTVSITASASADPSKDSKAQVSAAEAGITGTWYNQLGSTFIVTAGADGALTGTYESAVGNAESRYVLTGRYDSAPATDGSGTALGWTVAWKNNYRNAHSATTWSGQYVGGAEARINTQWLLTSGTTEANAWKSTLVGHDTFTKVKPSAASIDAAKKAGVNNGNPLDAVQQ
Assay [16] can be described thus: probe aInhba binding on compound microarray – biochemical, small-molecule microarray, 635/667 nm fluorescence, primary screen (AID 1148).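 Also: score merges 667nm spot fluorescence with signal-to-noise for antibody binding to printed compounds.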 The note with it: higher = more signal.
Assay [17] addresses Torsin-1A (Homo sapiens) (UniProt O14656). Put plainly: TOR1A wild-type binding on microarray – cell lysate, small-molecule microarray, lysate, 635/667 nm, primary screen (AID 1149). The note with it: COS7 hTOR1A-WT lysate, 635 nm fluorescence, higher = more signal.
Assay [18] shares this target. Put plainly: torsin A mutant lysate binding on microarrays – cell lysate, small-molecule microarray, COS7 lysate, 635/667 nm fluorescence, primary screen (AID 1150).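 Also: score pools 667 nm emission and signal to noise measuring lysate protein binding.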 The note with it: COS7 hTOR1A mutant lysate, 635 nm fluorescence, higher = more signal.
Assay [19] has as its system Sonic hedgehog protein (Shh). Put plainly: Sonic hedgehog microarray binding compounds – biochemical, small-molecule microarray, 635/667 nm fluorescence, primary screen (AID 1151).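 Also: Shh protein binding to compounds spotted on small-molecule microarray slides; score combines spot fluorescence intensity with signal-to-noise across triplicate slides.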 The following applies: 635 nm fluorescence, higher = more signal.

Calls of active or inactive are those of the source. Unless noted, no rule for the calls is given here.

Torsin-1A (Homo sapiens), sequence (O14656 whole entry, looked up): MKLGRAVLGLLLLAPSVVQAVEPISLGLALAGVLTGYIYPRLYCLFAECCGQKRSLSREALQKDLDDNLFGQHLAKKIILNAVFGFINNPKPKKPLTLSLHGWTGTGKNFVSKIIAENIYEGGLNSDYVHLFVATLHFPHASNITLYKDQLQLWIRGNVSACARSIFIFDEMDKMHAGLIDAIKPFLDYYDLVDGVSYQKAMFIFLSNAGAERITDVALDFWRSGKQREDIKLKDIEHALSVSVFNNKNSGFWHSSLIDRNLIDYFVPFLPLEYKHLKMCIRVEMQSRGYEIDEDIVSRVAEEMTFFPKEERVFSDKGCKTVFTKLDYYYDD

As for `CC=CC(O)C1C=CC2C(=O)N(C)C(=O)C2N1N1CCCCC1` (stereo not given), the composite z-score is 0.523 in assay [1]; 1.19 in [2]; 0.518 in [3]; 0.714 in assay [4]; 1.08 in assay [5]; -0.0299 in assay [6]. Further, the composite z-score in the assay with Lefty1 is 0.446; in assay [8], 0.864; in assay [10], 0.251; in assay [15] it was 0.988; in [16], -0.15; with Torsin-1A (Homo sapiens) [17] it was 0.74. The composite z-score stood at 0.71 in the assay with Torsin-1A (Homo sapiens) [18] and 0.441 in assay [19]. The z-score in assay [7] was -0.138; in assay [9] it was -0.451 (inactive); in assay [11], 0.173 (inactive); in assay [12], -0.0466 (inactive); in assay [13] it was 1.79 (inactive); in assay [14] it was 0.319 (inactive).

Take `CC(C)N1CC=CC23O[C@@H]4C=CCCOC(=O)C4[C@H]2C(=O)N(CCO)[C@@H]3C1=O` (stereo not given in full): the composite z-score in [1] was -0.517; in assay [2], -1; in assay [3], -0.482; in assay [4] it was -0.288; in assay [5] it was -0.194; in [6] it was -0.205. Moreover, the composite z-score in the assay on Lefty1 is 0.0404; in assay [8], 0.459; in assay [10], -0.496; in assay [15] it was -0.516; in assay [16], -0.213; with Torsin-1A (Homo sapiens) [17], 0.862. The figures for the composite z-score (in the assay with Torsin-1A (Homo sapiens) [18]; in [19]) were 0.875 and -0.0837, respectively. In addition, the z-score in [7] is -0.467; in [9] it was 0.697 (inactive); in assay [11], -0.102 (inactive); in assay [12], -2.21 (inactive); in [13] it was -1.99 (inactive); in assay [14], -0.665 (inactive).

On to `CCOC(=O)C[C@H]1[C@H](OC(=O)c2ccc(-c3ccccc3)cc2)[C@@H](NC(=O)c2ccc3ccccc3c2)c2cc(OCCCO)ccc2N1C(=O)c1ccc2ccccc2n1`, for which the composite z-score in assay [1] was 0.558; in assay [2], 0.921; in assay [3], -0.152; in [4] it was 0.735; in assay [5] it was 0.458; in assay [6], -0.141. Besides, the composite z-score in the assay with Lefty1 came out at 0.367; in assay [8], 0.209; in assay [10], 0.0577; in [15], 1.02; in assay [16] it was 0.106; with Torsin-1A (Homo sapiens) [17], 0.138. For the same compound, the composite z-score with Torsin-1A (Homo sapiens) [18] turned out to be 0.527; in assay [19], 0.539. Besides, the z-score in assay [7] is 0.329; in assay [9], -0.704 (inactive); in assay [11] it was 0.866 (inactive); in [12], -0.0546 (inactive); in assay [13], -0.593 (inactive); in assay [14], -0.611 (inactive).

With `CCOC(=O)[C@@H]1[C@@H]2C(=O)N(CC)C(=O)[C@@H]2C[C@@H]1Sc1ccccc1`, the composite z-score was found to be 1.62 in assay [1]; 1.2 in [2]; 0.592 in [3]; 0.462 in assay [4]; 0.329 in [5]; 0.0435 in [6]. The composite z-score in the assay with Lefty1 amounted to 0.307; in [8], 0.402; in assay [10], 0.202; in assay [15], 0.603; in assay [16] it was 0.0357; in the assay with Torsin-1A (Homo sapiens) [17], 0.592. For the same compound, the composite z-score with Torsin-1A (Homo sapiens) [18] worked out at 0.975; in [19], 0.209. Besides, the z-score in assay [7] was -1.24; in assay [9], 1.4 (inactive); in [11] it was 0.371 (inactive); in assay [12], -0.868 (inactive); in [13], 0.136 (inactive); in [14] it was 1.04 (inactive).
